Where a name gives a salt, the structure may show the parent alone.
These compounds were tested on E18 rat cortical neuron-glia co-culture (assay: myelination (MBP fiber length per Olig2+ nucleus), % of 1 µM DAPT response (DMSO = 0) (% of DAPT); higher = more myelination, active = 50 or more). Details: 1 µM; treatment time: 8 days (DIV5-DIV13).
Outline: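 Myelination, expressed as continuous straight MBP fiber length per Olig2+ nucleus, was normalised to 0.1 % DMSO as 0 and a 1 µM positive control as 100. The cultures were primary E18 rat cortical co-cultures dissociated with papain and plated at 20,000 cells/well on poly-d-lysine/laminin-coated 96-well plates. They received library compounds at 1 or 5 µM in myelination medium between DIV5 and DIV13. Analysis covered four 10X fields per well in duplicate wells after 4 % paraformaldehyde fixation and immunostaining for MBP and Olig2 with DAPI.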
With `O=C(O)CCCc1ccc(N(CCCl)CCCl)cc1` [Chlorambucil] the myelination was -6.49 (inactive). In the case of `c1cncc([C@@H]2CCCN2)c1` [Nornicotine], the myelination is reported as -20.2 (inactive). For `CN1C(=O)CN=C(c2ccccc2)c2cc(Cl)ccc21` [Diazepam], the myelination was -8.32 (inactive). For `c1ccc(Cn2ccnc2)cc1` [1-Benzylimidazole], the myelination was -11.8 (inactive).

Same assay, conditions: 5 µM; treatment time: 8 days (DIV5-DIV13)
For `CCC(COC(=O)c1cc(OC)c(OC)c(OC)c1)(c1ccccc1)N(C)C` (stereo unspecified) [Trimebutine], the myelination was -64 (inactive). For `CN1C(=O)CN=C(c2ccccc2)c2cc([N+](=O)[O-])ccc21` [Nimetazepam], the myelination was -8.49 (inactive). With `CC(C)CC(N(C)C)C1(c2ccc(Cl)cc2)CCC1` (stereo unspecified) [Sibutramine] the myelination was -0.392 (inactive). For `COC(=O)N1CCN(C(=O)Cc2ccc(Cl)c(Cl)c2)C(CN2CCCC2)C1` (stereo unspecified), the myelination was -22.4 (inactive). For `CC(=O)O[C@H]1C[C@@H]2CC[C@@H]3[C@H](CC[C@@]4(C)[C@H]3C[C@H]([N+]3(C)CCCCC3)[C@@H]4OC(C)=O)[C@@]2(C)C[C@@H]1[N+]1(C)CCCCC1` [Pancuronium], the myelination was 2.32 (inactive). For `c1ccc2c(c1)Nc1ccccc1S2` [Phenothiazine], the myelination was -5.33 (inactive). For `O=P1(N(CCCl)CCCl)NCCCO1` (stereo unspecified) [Cyclophosphamide], the myelination was -54.7 (inactive). `CCN(CC)CCOC(=O)C(O)(c1ccccc1)c1ccccc1` [Benactyzine] was tested, and the myelination was 0.796 (inactive). For `CCN(C(C)=O)c1cccc(-c2ccnc3c(C#N)cnn23)c1` [Zaleplon], the myelination was 16 (inactive). `O=C1Nc2ccc(Cl)cc2C(c2ccccc2Cl)=NC1O` (stereo unspecified) [Lorazepam] was tested, and the myelination was 15 (inactive). In the case of `COc1ccc2[nH]cc(CCN)c2c1` [5-Methoxytryptamine], the myelination is reported as -8.85 (inactive). For `C[C@]12CC[C@H]3[C@@H](CCC4=CC(=O)CC[C@@]43C)[C@@H]1CC[C@@H]2O` [Testosterone], the myelination was -15.4 (inactive). In the case of `O[C@@H]1CCCC[C@H]1N1CCC(c2ccccc2)CC1` (racemic) [Vesamicol], the myelination is reported as -46 (inactive). In the case of `CC(C)(O)[C@@H]1[C@H]2OC(=O)[C@@H]1[C@]1(O)C[C@H]3O[C@]34C(=O)O[C@H]2[C@]14C` [Picrotin], the myelination is reported as -5.47 (inactive). In the case of `Cc1nnc2n1-c1ccc(Cl)cc1C(c1ccccc1)=NC2` [Alprazolam], the myelination is reported as -17.4 (inactive). With `CN1C(=O)COc2c(C(=O)NC3CN4CCC3CC4)cc(Cl)cc21` (stereo unspecified) [Azasetron] the myelination was 2.28 (inactive). `CC[C@@H]1C=CC=CC[C@H](C)[C@@H](O)[C@@H](C)C(=O)[C@H](C)[C@@H](O)[C@H](C)C(=O)[C@H](C)[C@@H](O)[C@H](C)C=CC(=O)O[C@H]2[C@@H](C)[C@@H](CC1)O[C@@]1(CC[C@@H](C)[C@@H](C[C@H](C)O)O1)[C@@H]2C` [Oligomycin C] was tested, and the myelination was 47.7 (inactive). `CC(C)N(CCC(C(N)=O)(c1ccccc1)c1ccccn1)C(C)C` (stereo unspecified) [Disopyramide] was tested, and the myelination was -13.6 (inactive). For `COc1ccc(C(CN(C)C)C2(O)CCCCC2)cc1` (stereo unspecified) [Venlafaxine], the myelination was -3.31 (inactive). In the case of `C[C@]12CC[C@H]3[C@@H](CCC4=CC(=O)CC[C@@H]43)[C@@H]1CC[C@@H]2O` [Nandrolone], the myelination is reported as -16.8 (inactive). `CN1[C@@H]2C[C@@H](OC(=O)[C@H](CO)c3ccccc3)C[C@H]1[C@@H]1O[C@@H]12` [Scopolamine hydrobromide] was tested, and the myelination was -31.2 (inactive). In the case of `C[C@H]1CCC[C@H](O)CCCCCc2cc(O)cc(O)c2C(=O)O1` [Zeranol], the myelination is reported as -5.48 (inactive). With `C[C@]12CC[C@H](O)CC1=CC[C@@H]1[C@@H]2CC[C@]2(C)C(=O)CC[C@@H]12` [Dehydroepiandrosterone] the myelination was -6.07 (inactive). `O=C(O)CCCc1ccc(N(CCCl)CCCl)cc1` [Chlorambucil] was tested, and the myelination was -17 (inactive). With `c1cncc([C@@H]2CCCN2)c1` [Nornicotine] the myelination was -19 (inactive). For `CN1C(=O)CN=C(c2ccccc2)c2cc(Cl)ccc21` [Diazepam], the myelination was -9.05 (inactive). `c1ccc(Cn2ccnc2)cc1` [1-Benzylimidazole] was tested, and the myelination was -0.886 (inactive).
